Source: PubChem BioAssay AID1671190 (National Center for Advancing Translational Sciences (NCATS), 2021)
Where “and” joins values, the source holds several entries; their conditions need not be identical. Equal values may be shown once. About 6,100 (1.1%) of roughly 580,000 compounds were called active. Where a call stands in place of a potency, no number is given. Roughly 15% stayed inconclusive and do not appear here. The sample as a whole holds a higher share of actives than the screen did. Unmarked numbers belong to inactive results. Calls follow the shape of the dose curve; as a rule, active = well fitted inhibition curve with a large enough effect; inconclusive = small, poorly fitted or top-dose-only effect, or another doubt; inactive = no such curve, though single readings can be large or run the other way.

target: Polyunsaturated fatty acid lipoxygenase ALOX12 (Homo sapiens) (UniProt P18054); assay: Primary qHTS assay for inhibitors of human arachidonate 12S-lipoxygenase (ALOX12): Round 2; conditions: purified 12hLO, xylenol orange hydroperoxide absorbance; series mostly up to 108 µM
Sequence (P18054 whole entry, looked up): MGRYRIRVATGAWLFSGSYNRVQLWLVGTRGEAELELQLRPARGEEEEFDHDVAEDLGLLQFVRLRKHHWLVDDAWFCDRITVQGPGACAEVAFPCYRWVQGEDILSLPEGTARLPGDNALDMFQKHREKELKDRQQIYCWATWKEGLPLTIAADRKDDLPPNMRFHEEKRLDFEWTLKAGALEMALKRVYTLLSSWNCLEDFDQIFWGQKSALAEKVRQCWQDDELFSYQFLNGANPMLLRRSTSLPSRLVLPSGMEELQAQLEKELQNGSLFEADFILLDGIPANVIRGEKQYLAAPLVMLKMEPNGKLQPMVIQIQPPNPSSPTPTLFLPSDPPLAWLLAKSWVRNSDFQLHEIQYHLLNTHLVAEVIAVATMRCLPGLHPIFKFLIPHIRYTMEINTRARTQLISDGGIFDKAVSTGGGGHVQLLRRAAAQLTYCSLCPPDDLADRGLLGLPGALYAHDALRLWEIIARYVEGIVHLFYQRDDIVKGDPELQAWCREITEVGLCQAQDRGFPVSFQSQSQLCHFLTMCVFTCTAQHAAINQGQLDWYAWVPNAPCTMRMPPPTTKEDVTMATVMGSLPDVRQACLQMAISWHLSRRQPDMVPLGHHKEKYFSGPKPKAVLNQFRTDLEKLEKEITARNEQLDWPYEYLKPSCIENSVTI
How it was run: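 Purified human 12hLO (150 nM final) in 25 mM Hepes, 0.01% Triton X-100, pH 7.0 was preincubated 15 min at room temperature with compound. Then 40 uM arachidonic acid was added, 30 min. Hydroperoxide was read by Fe-XO absorbance ratio 573/405 nm.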
Potency is read from the fitted curve at half-maximal effect.

| Compound | Potency | activity change, negative = inhibition |
| --- | --- | --- |
| CCN(c1ccc(-c2csc(-c3ccccc3)n2)cc1)S(C)(=O)=O | inactive |  |
| CCN(CC)c1ccc(NC(=O)CSc2ncnc3ccccc23)cc1 | inactive |  |
| C/C(=N/NC(=S)NCc1ccccc1)c1cccc(C(F)(F)F)c1 | 12.6 µM (active) |  |
| COCCNC(=S)Nc1cc(S(=O)(=O)N2CCOCC2)ccc1N1CCCCC1 | 31.6 µM (active) |  |
| O=C(CN1CCN(C/C=C/c2ccccc2)CC1)Nc1ccc(F)cc1F | inactive |  |
| C/C=C/C=C/C(=O)NCc1cccs1 | inactive |  |
| COc1cccc(-c2nc3nc(C)cc(C)n3c2NC2CCCCC2)c1 | inactive |  |
| Cc1cccc(NC(c2cccc(F)c2)c2ccc3ccc(C)nc3c2O)n1 (stereo not given) | 25.1 µM (active) |  |
| CCOc1cc(-c2ccc(O)c(OC)c2)cc(=O)c2c(C)oc(C)c12 | 7.08 µM (active) |  |
| CCc1cccc2c(C(=O)CSc3nncn3C(C)C)c[nH]c12 | inactive |  |
| O=C(Nc1ccc2c(c1)OCO2)c1cc(=O)c(OCc2ccccc2F)co1 | inactive |  |
| O=C(Nc1ccc2nc(SCC(=O)N3CCCc4ccccc43)sc2c1)c1ccc(F)cc1 | inactive |  |
| CC(=O)SC(CC(=O)c1ccccc1)c1ccccc1 (stereo not given) | inactive |  |
| CC(C)Cn1cnc2c1c(=O)n(CC(=O)OCc1ccc(F)cc1)c(=O)n2Cc1ccccc1 | inactive |  |
| COCCn1c(=O)c2c(nc(-n3nc(C)cc3C)n2Cc2ccccc2)n(C)c1=O | inactive |  |
| Cc1[nH]c2ccccc2c1C(=O)C(C)Sc1nnc(C2CC2)o1 (stereo not given) | inactive |  |
| COc1ccc(NC(=O)c2ccc(Br)o2)cc1NC(=O)c1ccccc1C | inactive |  |
| CCOc1c(Br)cc(/C=C/C(=O)c2ccc(OC)c(OC)c2)cc1OC | inactive |  |
| CC(C)N(C(=O)COC(=O)/C=C/c1cccc2cccnc12)c1ccccc1 | inactive |  |
| Cc1[nH]c2ccccc2c1C(=O)C(=O)NC(C)CCc1ccccc1 (stereo not given) | inactive |  |
| O=C(CNCc1cccs1)Nc1cc(S(=O)(=O)N2CCCC2)ccc1Cl | inactive |  |
| O=C1OC(C2CC2)c2cc3c(cc21)OCCO3 (stereo not given) | inactive |  |
| COc1ccc(OC)c(NC(=O)c2nc3ccccc3nc2N2CCCC2)c1 | inactive |  |
| COc1ccc(-c2nc3cnccn3c2NC2CCCCC2)cc1-c1cccc(Cl)c1 | 7.94 µM (active) |  |
| CCNC(=S)Nc1ccc(C)cc1Br | inactive |  |
| COc1cc(Br)c(/C=C(/C#N)C(=O)c2ccccc2)cc1O | 10 µM (active) |  |
| CCCCCCSc1ccc([C@@H]2[C@H]3C(=O)N(CC)C(=O)[C@H]3[C@]3(C(=O)OC)CCCCN23)cc1 | inactive |  |

| Compound | Potency | activity change, negative = inhibition |
| --- | --- | --- |
| O=C(NCCc1ccco1)C1c2ccccc2C(=O)N(Cc2ccccc2)C12CCCC2 (stereo not given) | inactive |  |
| Cc1cccc(-n2c(C)cc(/C=N/NC(N)=S)c2C)c1 | 44.7 µM (active) |  |
| Cc1nn(C)c2c1c(C(F)(F)F)cc(=O)n2C(C)C(=O)NCc1ccc(Cl)cc1 (stereo not given) | inactive |  |
| CC(C)(C)c1ccc(/C=N/NC(=O)c2ccccc2)cc1 | inactive |  |
| CN(C)c1ncnc2sc3c(c12)CCN(Cc1ccccc1)C3 | inactive |  |
| CC(=O)c1c(N2CCN(c3ccc(F)cc3)CC2)nc(=S)n(-c2ccccc2)c1C | 44.7 µM (active) |  |
| Cc1cnc(-c2ccccc2)n1CCNC(=O)CCC1CCCC1 | inactive |  |
| CCCCCCCC[n+]1cccc(C(=O)N2c3c(nc(N)[nH]c3=O)NC(C)C2C)c1 (stereo not given) | 44.7 µM (active) |  |
| S=C(Cc1ccccc1)SC/C=C/c1ccccc1 | inactive |  |
| CO[C@H]1C(=O)N(C(C)C)[C@H]1C1CCN(C(=O)Nc2ccc(C)c(C)c2)CC1 | inactive |  |
| CCCNC(=O)C(C)OC(=O)c1cc(=O)[nH]c2ccccc12 (stereo not given) | inactive |  |
| COc1ccc(Nc2nc3ccccc3nc2NS(=O)(=O)c2ccc(OC)cc2)cc1 | inactive |  |
| Cn1c(=O)[nH]c(=O)c2c1nc(SCCO)n2Cc1ccc(Cl)cc1 | inactive |  |
| CC1(C)Cc2c(sc3c2c(=O)n(CCO)c(=O)n3CCc2ccccc2)CO1 | inactive |  |
| CN(C)CCNC(=O)CC1CCN(C(=O)c2nnc(C(=O)Nc3cccc(Cl)c3)s2)CC1 | inactive |  |
| Cc1ccc(-c2csc(C(C#N)=C(O)CN3CCN(C(=O)c4ccco4)CC3)n2)cc1 | 44.7 µM (active) |  |
| COc1cc(C(=S)NCc2ccccc2)cc(Br)c1O | 39.8 µM (active) |  |
| CCCN(CC(F)(F)F)C(=O)c1ccc(NC(=O)NC(C)C)cc1 | inactive |  |
| COc1c(CNCc2cccnc2N2CCOCC2)c(C)nn1C | inactive |  |
| CCc1ccc(-c2nc(-c3nc(-c4cccs4)cs3)sc2C)cc1 | inactive |  |
| O=C(c1ccc(F)cc1)N1CCCC(c2nn(-c3cccc(Cl)c3)c(=O)[nH]2)C1 (stereo not given) | inactive |  |
| CC(C)c1ccc(C(=O)N/N=C/CCc2ccccc2)cc1 | inactive |  |
| C(=N\N=C(c1ccccc1)c1ccccc1)/c1cn[nH]c1-c1ccccc1 | inactive |  |
| Cc1nc2cnc(N3CCNCC3)nc2n(CCc2ccccc2)c1=O | inactive |  |
| O=C(NC1CCNC1)C1CCN(c2nc(-c3ccccc3)nc3c2CCC3)CC1 (stereo not given) | inactive |  |
| CCCNC(=O)NNC(=O)c1cn(C)c2ccccc12 | inactive |  |
| CC(C)C(=O)N1CCC2(CC1)OC(=O)N(Cc1ccccc1F)C2(C)c1ccccc1 (stereo not given) | inactive |  |

| Compound | Potency | activity change, negative = inhibition |
| --- | --- | --- |
| CCCCC(CC(C)O)c1n[nH]c(=S)n1-c1ccccc1 (stereo not given) | inactive |  |
| CCCCCCCOc1ccc(C(=O)Oc2cncc(Cl)c2)cc1 | inactive |  |
| CCN(Cc1nc(-c2ccc(OC)c(OC)c2)no1)C(=O)Nc1cccc2ccccc12 | inactive |  |
| COC(=O)C1=C(C)NC(=O)C1(NC(=O)c1ccccc1F)C(F)(F)F (stereo not given) | inactive |  |
| Cc1csc(NC(=S)Nc2cccc(Cl)c2)n1 | 8.91 µM (active) |  |
| COCc1nc(CCNC(=O)CCc2ccccc2)no1 | inactive |  |
| CC(=O)Oc1cccc(N2C(=O)CC(Nc3ccc(N4CCOCC4)cc3)C2=O)c1 (stereo not given) | 35.5 µM (active) |  |
| Nc1nonc1C(=O)N1CCN(C(=O)Nc2ccccc2)CC1 | inactive |  |
| CCNC(=O)CN(c1ccc(C)cc1)S(=O)(=O)c1ccc(SC)cc1 | inactive |  |
| CCC1CCCCN1C(=O)Cn1cccc1-c1nc(-c2ccc(F)cc2)no1 (stereo not given) | inactive |  |
| Cc1ccc(-n2c(=O)c3cccnc3n2CC(=O)Nc2ccc(F)cc2F)cc1C | inactive |  |
| O=C(c1ccc(C(F)(F)F)cc1)N1CCC([C@@H]2CNC[C@H]2CO)CC1 | 44.7 µM (active) |  |
| O=C(COc1ccc2c(c1)CCC2)N(Cc1nc2ccccc2c(=O)[nH]1)CC1CCCO1 (stereo not given) | inactive |  |
| COc1ccc(C(=O)NCCSc2ccccc2C)cc1 | inactive |  |
| CN(c1ccccc1)c1cc(=O)c2ccnc(Nc3cccc([S+](C)(=O)[O-])c3)c2o1 | 56.2 µM (active) |  |
| Cc1cc(C)c2oc(C(=O)Nc3ccc(S(=O)(=O)N4CCCCCC4)cc3)cc(=O)c2c1 | inactive |  |
| CCC1CCCCN1C(=O)Cn1c(=O)n(CCCCCC(=O)NCc2ccccc2)c(=O)c2sccc21 (stereo not given) | inactive |  |
| COC(=O)CC(NC(=O)c1nn(C)c(=O)c2ccccc12)c1ccc(F)cc1 (stereo not given) | inactive |  |
| CCc1nnc(NC(=O)COc2ccc3c(C)cc(=O)oc3c2)s1 | inactive |  |
| COc1ccc(Nc2ccccc2)cc1 | 35.5 µM (active) |  |
| CNC(=O)CNC(=O)c1n[nH]c(=O)c2ccccc12 | inactive |  |
| O=C(Cn1ccc2cc(Cl)ccc21)Nc1ccc2[nH]ccc2c1 | inactive |  |
| CC(C)Oc1ccc(-c2cc(C(=O)NCc3ccncc3)c3ccccc3n2)cc1 | inactive |  |
| CCN(c1ccc(NC(=O)c2cnc3ccccc3n2)cc1)C(C)C | inactive |  |
| Cn1nc(C2CCN(C(=O)c3cccc(Cl)c3)CC2)[nH]c1=O | inactive |  |
| Cc1[nH]c2ccccc2c1C=O | inactive |  |
| O=C(O)c1cccc(-c2ccccn2)c1 |  | 6.18% [at 12.5 µM] and -0.515% [at 12.5 µM] |

| Compound | Potency | activity change, negative = inhibition |
| --- | --- | --- |
| CCC1(C)COC(c2ccc(OC)c(OC)c2)OC1 (stereo not given) | inactive |  |
| Cc1ccc(-n2c(C3CCN(C(=O)c4ccoc4)CC3)n[nH]c2=O)cc1 | inactive |  |
| C=CCNC(=O)CSc1nc(-c2ccccc2)c(-c2ccccc2)o1 | inactive |  |
| O=C(Nc1ccc(N2CCOCC2)c(Cl)c1)c1ccc2c3c(cccc13)CC2 | inactive |  |
| COc1ccc(-c2c(C)c3ccc(OS(C)(=O)=O)cc3oc2=O)cc1 | inactive |  |
| COCCN1CCCC(c2[nH]ccc2C(=O)NCCc2c[nH]c3ccccc23)C1 (stereo not given) | inactive |  |
| Cc1[nH]c2ccccc2c1/C=N/c1sc2c(c1C#N)CCC(C)C2 (stereo not given) | 22.4 µM (active) |  |
| C/C(=N\NC(=O)NC1CCCCC1)c1ccc(OC(F)F)cc1OC(F)F | inactive |  |
| COc1cc(/C=C/c2nc3ccccc3s2)ccc1OC(F)F | inactive |  |
| CCn1cc(CN2CCC(N3CC(OCC4CC4)C34CCCCC4)CC2)cn1 (stereo not given) | inactive |  |
| N#Cc1ccccc1Sc1ccccc1C(=O)NC1CCCCC1 | inactive |  |
| O=C(Nc1ccccc1Br)c1nc2ccccc2nc1N1CCOCC1 | inactive |  |
| N#CCCn1cc(C(=O)CN2C(=O)NC3(CCOc4ccccc43)C2=O)c2ccccc21 (stereo not given) | inactive |  |
| CCCCCOc1ccc2c(C)c(CCC(C)C)c(=O)oc2c1 | inactive |  |
| CCOc1ccc(Cl)cc1-c1cc(C(=O)NCc2cccs2)[nH]n1 | inactive |  |
| CN1C(=O)c2ccc(NC(=O)C(F)(F)C(F)(F)C(F)(F)F)cc2C1=O | inactive |  |
| COc1ccc(-c2ccc3nnc(CNC(=O)C(C)Oc4ccc(Cl)cc4)n3n2)cc1 (stereo not given) | inactive |  |
| C=CCOc1cccc(C2C(C(=O)c3ccc(C)o3)=C(O)C(=O)N2CCN2CCOCC2)c1 (stereo not given) | inactive |  |
| Cc1[nH]c2ccccc2c1CC(=O)NCc1ccc(CN2CCCC2)cc1 | inactive |  |
| O=S(=O)(NC1CC1)c1ccc2c3c(cccc13)CC2 | inactive |  |
| O=C1C(Cl)=C(Oc2ccccc2)C(=O)c2ccccc21 | 11.2 µM (active) |  |
| Cc1onc(-c2ccc(F)cc2F)c1C(=O)Nc1cccc(C(F)(F)F)c1 | inactive |  |
| CCC(C)NC(=S)Nc1ccc(C)cc1 (stereo not given) | inactive |  |
| Cc1cc(C)c2sc(NC(=O)c3ccc(S(=O)(=O)N4CCCC4)cc3)nc2c1 | inactive |  |
